Data published in PubChem BioAssay (Tox21).
Results filed as inconclusive are left out. A call without a number means that no potency is given here. The source made the active and inactive calls. Unless noted, calls follow the shape of the full dose curve.

Experiments:
[1] = Nuclear factor erythroid 2-related factor 2/antioxidant responsive element (Nrf2/ARE) small molecule agonists: qHTS cell viability counter screen in human keratinocytes (AID 1919968; active = well fitted curve in the direction sought with a large enough effect in the repeat runs; an effect the other way counts as inactive or inconclusive; also: nearly all actives have a fitted effect of over 55% in size)
Summary of the method: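 Measured as CellTiter-Fluor fluorescence, this readout tracks cytotoxicity in the same wells as the ARE-luciferase screen. HaCaT reporter cells (1,500/well) received compounds after a 5 h pre-incubation and were exposed for 23 h.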

[2] = Nuclear factor erythroid 2-related factor 2/antioxidant responsive element (Nrf2/ARE) small molecule agonists: luciferase reporter gene qHTS assay in human keratinocytes (AID 1919969); also: nearly all actives have a fitted effect of over 35% in size; also: potency is read from the fitted curve at half-maximal effect
[3] = biological target: Gonadotropin-releasing hormone receptor (Homo sapiens) (UniProt P30968); experiment: Human gonadotropin-releasing hormone receptor (GnRHR) small molecule agonists, calcium flux assay in GnRHR-HEK293 cells (AID 1920063); also: nearly all actives have a fitted effect of over 35% in size
Summary of the method: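 Fluorescence kinetics (480 nm excitation, 540 nm emission; 3 min, 1 s steps) report calcium mobilisation in human GnRHR-HEK293 cells in agonist mode. Dye incubation: 1 h, 37 C.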

[4] = biological target: KiSS-1 receptor (Homo sapiens) (UniProt Q969F8); experiment: Human kisspeptin (KISS1R) small molecule agonists, calcium flux assay in KISS1R-HEK293 cells (AID 1920064; active = well fitted curve in the direction sought with a large enough effect in the repeat runs; an effect the other way counts as inactive or inconclusive)
Summary of the method: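 Measures KISS1R agonism through calcium-sensitive dye fluorescence in stably transfected HEK293 cells, read for 3 min after pin-tool compound delivery; 15-point titrations in triplicate.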

[5] = G protein-coupled receptor (GPCR) small molecule agonists, calcium flux assay: HEK293 wild type cell line counter screen (AID 1920065)
Summary of the method: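 Readout: fluorescence at 480 nm excitation/540 nm emission, sampled at 1 s intervals for 3 min. Cells had been cultured 18 h, then dye-loaded 1 h at 37 C before compound or ATP addition.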

[6] = p53 small molecule agonists, cell-based qHTS assay with human liver microsomes: qHTS cell viability counter screen (AID 1963579); also: nearly all actives have a fitted effect of over 45% in size
Summary of the method: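 Metabolically activated exposure: compounds, human liver microsomes and NADPH (0.5 mg/mL final apiece) were added to p53RE-bla cells seeded 5 h earlier, left 16 h at 37 C, and then assessed for viability by CellTiter-Glo luminescence.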

[7] = p53 small molecule agonists, cell-based qHTS assay with rat liver microsomes: qHTS cell viability counter screen (AID 1963580); also: nearly all actives have a fitted effect of over 45% in size
Summary of the method: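 HCT-116 p53RE-bla, 4,000 cells/well, 5 h pre-incubation; cpd + rat liver microsomes 0.5 mg/mL + NADPH 0.5 mg/mL (final); 16 h, 37 C; CellTiter-Glo, 30 min RT; luminescence.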

[8] = p53 small molecule agonists, cell-based qHTS assay: qHTS cell viability counter screen (AID 1963581); also: nearly all actives have a fitted effect of over 45% in size
Summary of the method: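 In the same plates used for the p53 bla reporter, HCT-116 cells given compounds for 16 h at 37 C received CellTiter-Glo; luminescence was recorded 30 min later at room temperature.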

[9] = biological target: 5-hydroxytryptamine receptor 2A (Homo sapiens) (UniProt P28223); experiment: 5-hydroxytryptamine receptor 2A (HTR2A) small molecule antagonists, cell-based qHTS assay (AID 1963586); also: nearly all actives have a fitted effect of over 45% in size
Summary of the method: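 Antagonist-mode intracellular calcium assay: DOI (4 nM) added after 5 min compound pre-incubation at room temperature to dye-loaded HTR2A-CHO cells. Fluorescence followed for 3 min, sampled every second.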

[10] = biological target: 5-hydroxytryptamine receptor 2A (Homo sapiens) (UniProt P28223); experiment: 5-hydroxytryptamine receptor 2A (HTR2A) small molecule agonists, cell-based qHTS assay (AID 1963587); also: nearly all actives have a fitted effect of over 30% in size
Summary of the method: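 Kinetic calcium-flux fluorescence (2 min, 1 sec intervals) after compound addition in agonist mode. HTR2A-CHO cells were cultured 18 h, then dye-loaded 1 h at 37 C.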

[11] = biological target: Muscarinic acetylcholine receptor M1 (Homo sapiens) (UniProt P11229); experiment: Cholinergic receptor muscarinic 1 (CHRM1) small molecule antagonists, cell-based qHTS assay (AID 1963588); also: nearly all actives have a fitted effect of over 40% in size
Summary of the method: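 CHRM1-CHO calcium-flux assay, antagonist mode. Cells were seeded 18 h, dye-loaded 1 h at 37 C and given compound for 5 min at RT, then acetylcholine was added at 50nM. FDSS fluorescence was read 3 min; 15 concentrations, three runs.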

[12] = biological target: Muscarinic acetylcholine receptor M1 (Homo sapiens) (UniProt P11229); experiment: Cholinergic receptor muscarinic 1 (CHRM1) small molecule agonists, cell-based qHTS assay (AID 1963589); also: nearly all actives have a fitted effect of over 35% in size
Summary of the method: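 Each compound was tested at 15 concentrations across three independent runs on dye-loaded CHO cells stably expressing human CHRM1, reading intracellular calcium fluorescence kinetically at 1 sec intervals.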

[13] = cAMP Responsive Elements (CRE) small molecule agonists, cell-based qHTS assay (AID 1963590)
Summary of the method: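 Cell line: CRE-bla HEK 293T; medium DMEM/10% dialyzed FBS/0.1 mM NEAA/1 mM pyruvate/25 mM HEPES; 3 h compound exposure; beta-lactamase FRET readout after 2 h substrate loading at RT.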

[14] = cAMP Responsive Elements (CRE) small molecule antagonists, cell-based qHTS assay (AID 1963591; active = well fitted inhibition curve with a large enough effect in the signal ratio in the repeat runs, not every such curve was filed as active; the % refers to the signal ratio)
Summary of the method: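 Inhibition of NKH477-driven (0.25 uM final) CRE-beta-lactamase signal in HEK293T cells, 3 h compound exposure at 37 °C, detected by FRET substrate fluorescence.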

[15] = biological target: Beta-2 adrenergic receptor (Homo sapiens) (UniProt P07550); experiment: Adrenergic beta2 receptor (ADRB2) small molecule antagonists, cell-based qHTS assay (AID 1963592); also: series mostly up to about 92 µM; nearly all actives have a fitted effect of over 50% in size
Summary of the method: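 Cells (CHO, stable ADRB2 overexpression) incubated 18-20hr at 37C; compounds added from DMSO; agonist mix (1nM isoproterenol, 100uM IBMX, 25uM Ro-20-1724) added; 0.5hr RT; d2-cAMP and anti-cAMP-cryptate added; 1hr RT; 665/615 nm read.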

[16] = biological target: Beta-2 adrenergic receptor (Homo sapiens) (UniProt P07550); experiment: Adrenergic beta2 receptor (ADRB2) small molecule agonists, cell-based qHTS assay (AID 1963593);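 also: CHO cells stably overexpressing human ADRB2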
Summary of the method: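 CHO cells stably over-expressing ADRB2 were plated overnight at 37C, then dosed with compounds plus a stimulation mix containing 100uM IBMX and 25uM Ro-20-1724 for 0.5hr at room temperature. cAMP was measured by HTRF competition, 1hr.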

[17] = biological target: D(2) dopamine receptor (Homo sapiens) (UniProt P14416); experiment: Dopamine D2 receptor (DRD2) small molecule agonists, cell-based qHTS assay (AID 1963594); also: nearly all actives have a fitted effect of over 35% in size
Summary of the method: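 cAMP accumulation in DRD2-HEK293 cells measured by HTRF after 1 h detection; compounds added 10 min before NKH477 (200nM […]) forskolin-analogue stimulation, 30 min at room temperature, with Ro20-1724 present at 0.1 mM final.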

[18] = biological target: D(2) dopamine receptor (Homo sapiens) (UniProt P14416); experiment: Dopamine D2 receptor (DRD2) small molecule antagonists, cell-based qHTS assay (AID 1963595; active = well fitted inhibition curve with a large enough effect in the signal ratio in the repeat runs, with a control signal flat; the % refers to the signal ratio)
Summary of the method: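 HTRF cAMP read-out at 665 and 620 nm emission (340 nm excitation). Antagonist mode: compounds were tested against 12 nM quinpirole in DRD2-HEK293 cells, with 200 nM NKH477 raising cAMP and 0.1 mM Ro20-1724 blocking its breakdown.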

5-hydroxytryptamine receptor 2A (Homo sapiens), sequence (P28223 whole entry, looked up): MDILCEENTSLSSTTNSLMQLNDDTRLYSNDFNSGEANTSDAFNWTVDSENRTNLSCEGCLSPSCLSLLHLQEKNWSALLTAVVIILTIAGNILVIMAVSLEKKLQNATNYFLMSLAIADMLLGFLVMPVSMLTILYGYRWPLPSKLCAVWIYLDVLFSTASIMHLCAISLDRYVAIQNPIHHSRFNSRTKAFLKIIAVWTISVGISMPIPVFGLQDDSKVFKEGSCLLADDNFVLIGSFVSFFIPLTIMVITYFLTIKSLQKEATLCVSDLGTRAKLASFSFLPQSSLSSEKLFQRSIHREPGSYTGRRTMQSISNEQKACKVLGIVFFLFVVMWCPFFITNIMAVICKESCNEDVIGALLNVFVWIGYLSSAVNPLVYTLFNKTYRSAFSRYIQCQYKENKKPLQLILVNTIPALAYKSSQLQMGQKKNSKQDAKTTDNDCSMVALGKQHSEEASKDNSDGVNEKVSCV
Muscarinic acetylcholine receptor M1 (Homo sapiens), sequence (P11229 whole entry, looked up): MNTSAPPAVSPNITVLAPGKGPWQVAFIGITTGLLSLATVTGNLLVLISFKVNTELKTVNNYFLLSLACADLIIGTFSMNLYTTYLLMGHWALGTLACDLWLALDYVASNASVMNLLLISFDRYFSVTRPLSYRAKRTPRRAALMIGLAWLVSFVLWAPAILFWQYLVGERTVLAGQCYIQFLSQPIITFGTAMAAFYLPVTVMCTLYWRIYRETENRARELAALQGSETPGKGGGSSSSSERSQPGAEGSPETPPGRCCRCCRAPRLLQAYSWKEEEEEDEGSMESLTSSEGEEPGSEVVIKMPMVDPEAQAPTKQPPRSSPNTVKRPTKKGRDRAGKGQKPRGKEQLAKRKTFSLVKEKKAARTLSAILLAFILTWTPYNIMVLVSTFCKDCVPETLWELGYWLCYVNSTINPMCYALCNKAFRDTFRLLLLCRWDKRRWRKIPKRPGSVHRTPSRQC
Gonadotropin-releasing hormone receptor (Homo sapiens), sequence (P30968 whole entry, looked up): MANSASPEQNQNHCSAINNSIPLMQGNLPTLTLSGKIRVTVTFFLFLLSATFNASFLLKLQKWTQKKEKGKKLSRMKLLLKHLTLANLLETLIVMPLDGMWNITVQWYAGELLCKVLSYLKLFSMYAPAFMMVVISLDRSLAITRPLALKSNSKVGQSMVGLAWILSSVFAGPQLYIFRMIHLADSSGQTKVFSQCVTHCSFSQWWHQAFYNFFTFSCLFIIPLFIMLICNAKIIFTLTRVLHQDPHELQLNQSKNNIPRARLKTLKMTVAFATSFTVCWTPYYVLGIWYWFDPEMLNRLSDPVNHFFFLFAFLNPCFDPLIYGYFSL
D(2) dopamine receptor (Homo sapiens), sequence (P14416 whole entry, looked up): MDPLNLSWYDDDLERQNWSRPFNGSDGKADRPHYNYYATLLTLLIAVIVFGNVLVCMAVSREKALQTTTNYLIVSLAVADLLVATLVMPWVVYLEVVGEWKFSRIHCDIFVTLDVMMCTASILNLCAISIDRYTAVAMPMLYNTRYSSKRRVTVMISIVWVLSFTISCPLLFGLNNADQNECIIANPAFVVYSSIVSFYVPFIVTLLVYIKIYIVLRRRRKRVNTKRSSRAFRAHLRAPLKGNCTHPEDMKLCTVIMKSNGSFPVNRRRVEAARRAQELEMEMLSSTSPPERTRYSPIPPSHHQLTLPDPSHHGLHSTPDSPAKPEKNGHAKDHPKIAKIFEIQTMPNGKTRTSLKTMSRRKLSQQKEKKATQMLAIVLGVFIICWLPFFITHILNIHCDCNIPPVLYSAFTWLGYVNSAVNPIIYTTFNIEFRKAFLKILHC
Beta-2 adrenergic receptor (Homo sapiens), sequence (P07550 whole entry, looked up): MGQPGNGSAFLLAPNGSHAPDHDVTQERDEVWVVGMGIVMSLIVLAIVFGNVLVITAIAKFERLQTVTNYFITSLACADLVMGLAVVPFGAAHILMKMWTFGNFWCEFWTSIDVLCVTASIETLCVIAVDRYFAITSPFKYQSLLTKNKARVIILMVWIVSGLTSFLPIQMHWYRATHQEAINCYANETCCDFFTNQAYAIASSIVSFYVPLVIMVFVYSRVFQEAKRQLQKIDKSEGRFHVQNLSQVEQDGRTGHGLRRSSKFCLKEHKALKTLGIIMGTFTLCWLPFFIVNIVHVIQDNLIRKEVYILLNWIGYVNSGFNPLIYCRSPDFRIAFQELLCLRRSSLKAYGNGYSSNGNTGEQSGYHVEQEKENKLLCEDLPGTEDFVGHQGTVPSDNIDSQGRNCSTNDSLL
KiSS-1 receptor (Homo sapiens), sequence (Q969F8 whole entry, looked up): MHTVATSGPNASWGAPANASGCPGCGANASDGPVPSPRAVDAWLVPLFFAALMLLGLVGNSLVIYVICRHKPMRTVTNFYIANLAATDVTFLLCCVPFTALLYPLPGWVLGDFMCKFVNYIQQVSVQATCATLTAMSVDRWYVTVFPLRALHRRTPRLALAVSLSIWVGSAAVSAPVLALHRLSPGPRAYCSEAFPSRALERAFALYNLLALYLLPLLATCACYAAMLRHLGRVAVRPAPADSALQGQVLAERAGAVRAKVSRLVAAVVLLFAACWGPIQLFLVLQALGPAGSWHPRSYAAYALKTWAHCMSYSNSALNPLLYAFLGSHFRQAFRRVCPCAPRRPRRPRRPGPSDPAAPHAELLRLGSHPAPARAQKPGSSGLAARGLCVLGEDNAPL

Row | Structure (SMILES) | Potency [1] | Potency [2] | Potency [3] | Potency [4] | Potency [5] | Potency [6] | Potency [7] | Potency [8] | Potency [9] | Potency [10] | Potency [11] | Potency [12] | Potency [13] | Potency [14] | Potency [15] | Potency [16] | Potency [17] | Potency [18]
1 | CC(C)CP(=S)(S)CC(C)C | inactive | 15.4 µM (active) | inactive | inactive | inactive | inactive | inactive | inactive | inactive | inactive | inactive | inactive | inactive | inactive | inactive | inactive | inactive | inactive
2 | ClCCCCCCCl | inactive | inactive | inactive | inactive | inactive | inactive | inactive | inactive | inactive | inactive | inactive | inactive | inactive | inactive | inactive | inactive | inactive | inactive
3 | CCC1(CC)C(=O)N=C(O)NC1=O | inactive | inactive | inactive | inactive | inactive | inactive | inactive | inactive | inactive | inactive | inactive | inactive | inactive | inactive | inactive | inactive | inactive | inactive
4 | COc1ncc(F)c2nc(S(=O)(=O)Nc3c(F)cccc3F)nn12 | inactive | inactive | inactive | inactive | inactive | inactive | inactive | inactive | inactive | inactive | inactive | inactive | inactive | inactive | inactive | inactive |  | inactive
5 | O=C(CBr)c1ccccc1 | inactive | 69 µM (active) | inactive | inactive | inactive | inactive | inactive | inactive | inactive | inactive | inactive | inactive | inactive | inactive | inactive |  | inactive | inactive
6 | CCn1cc[n+](C)c1 (tested in a mixture with another compound) | inactive | inactive | inactive | inactive | inactive | inactive | inactive | inactive | inactive | inactive | inactive | inactive | inactive | inactive | inactive | inactive | inactive | inactive
7 | Fc1cccc(Cl)c1CCl | inactive | inactive | inactive | inactive | inactive | inactive | inactive | inactive | inactive | inactive | inactive | inactive | inactive | inactive | inactive |  |  | inactive
8 | Cc1ncsc1CCCl | inactive | inactive | inactive | inactive | inactive | inactive | inactive | inactive | inactive | inactive | inactive | inactive | inactive |  |  | inactive | inactive | inactive
